Results taken from PubChem BioAssay AID977624 (Broad Institute, 2014).
In all, about 1,800 compounds went through this assay and fewer than 10 were called active. About 44% were inconclusive and are not listed.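 Rule for the calls: active = compound lowering the normal-ribosome reporter at least twice as much as the humanized-ribosome reporter, growth loss under a set limit; inconclusive = no clear call, values can overlap the other calls; inactive = the rest.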 A selection follows.

Experiment: wild-type E. coli growth inhibition versus h34 humanized strain – h34 mutant RFP, wild-type GFP, cherry-pick, dose response (AID 977624)
Conditions: fluorescence, 24 h; series mostly up to 50 µM

outcome, inactive:
COc1cccc(NC(=O)c2ccc(C(=O)c3ccccc3)o2)c1, COc1ccc(C(=O)C2CCCN(C(=O)c3noc4c3CCCC4)C2)cc1F (stereo not drawn), COc1ccc(C(=O)N(c2ccccc2)c2nccc3ccccc23)cc1OC, COc1ccc(C2CC(=O)CCN2S(=O)(=O)c2ccc(C)cc2)cc1 (stereo not drawn), O=C(NCc1ccc(S(=O)(=O)Nc2ccccc2Cl)s1)c1ccccc1, Cc1ccc(C)c(-c2[nH]ncc2CN2CCCC(CO)(Cc3ccccc3C)C2)c1 (stereo not drawn), Cc1nn(-c2cccc(Cl)c2)nc1C(=O)O, CC1CCN(c2ccc3nnc(CCC(=O)Nc4cccc(F)c4)n3n2)CC1, O=C1c2ccccc2NC(c2ccc(-c3cccc([N+](=O)[O-])c3)o2)N1O (stereo not drawn), COc1ccc(OC)c(-c2csc(NC(=O)C3COc4ccccc4O3)n2)c1 (stereo not drawn), COc1ccc(-n2nc3cc(N)c(Br)cc3n2)cc1, CN1C(=O)c2cc(NC(=O)c3cccc(F)c3)ccc2OC[C@H]2O[C@@H](CC(=O)N3CCc4ccccc4C3)CC[C@@H]21, Brc1cc2c(cc1Br)OCCOCCOCCO2, COC(=O)CC#C[C@H](C)[C@@H](NS(=O)(=O)c1ccc([N+](=O)[O-])cc1)C(C)(C)C, Cc1cc(C(=O)NCCC2=CCCCC2)ccc1[N+](=O)[O-], CN(C)S(=O)(=O)c1ccc(Cl)c(C(=O)OCC(=O)NC(=O)c2cccn2C)c1, COC(=O)c1cc(S(=O)(=O)NCc2ccc3c(c2)OCO3)cn1C, Cc1ccc(-c2cc(-c3ccc(C)cc3)[n+](-c3ccc(C(=O)[O-])cc3)c(-c3ccc(C)cc3)c2)cc1, CC(=O)Nc1ccc(NS(=O)(=O)c2ccc(Cl)s2)cc1, CN(c1ccc(C(=O)NCc2cccs2)cc1)S(=O)(=O)c1ccccc1, CCn1nc(C(=O)OCc2cccc(S(=O)(=O)N(C)C)c2)c2ccccc2c1=O, COc1cccc(NC(=O)CSc2nc3c(sc4ccccc43)c(=O)n2CCN(C)C)c1, O=C(CC1C(=O)NCCN1CC1CCCCC1)NCc1ccc(F)cc1F (stereo not drawn), CC(=O)N1CCN(c2nc(-c3cccs3)nc3ccccc23)CC1, COc1ccc(NC(=O)c2sccc2-n2cccc2)cc1, O=C(Cc1ccc(NC(=O)C2CCCN(C(=O)CCc3ccccc3)C2)cc1)Nc1cccc(C(=O)N2CCCC2)c1 (stereo not drawn), COc1ccc(Nc2nc(NCCO)nc(N3CCCC3)n2)cc1, CC(C)[C@H](NC(=O)c1ccc([N+](=O)[O-])cc1Cl)C(=O)N1CCN(C/C=C/c2ccccc2)CC1, COc1ccccc1NC(=O)CN1CCSc2ccccc21, O=C(NCc1ccccc1Cl)[C@H]1CCCN1C(=O)[C@H]1CCCN1C(=O)c1cccc2ccccc12, CC1(C(=O)Nc2ccc3c(c2)OCCO3)CSCC(=O)N1CCOc1ccccc1 (stereo not drawn), O=S(=O)(c1cnc(Cl)c(Cl)c1)N1CCCc2ccccc21, CCOC(=O)C1(CCCc2ccccc2)CCN(C(=O)CCn2cncn2)CC1
